Source: publication PMC5540273 (PLoS ONE, 2017)
Where “and” joins values, the source holds several entries; their conditions need not be identical. Equal values may be shown once. Read-outs that look alike come from different tables or passages of the source.

What was measured:
TNIK = settings: concentration: 1 μM, replicates: in singlicate; n = 1
TNK1 = settings: concentration: 1 μM, replicates: in singlicate; n = 1
TNK2 = settings: n = 1
TNNI3K = settings: n = 1
TRKA = system: T1, TRKA; settings: concentration: 1 μM, replicates: in singlicate; n = 1
T1 construct: gene NTRK1

TRKB = settings: n = 1
TRKC = system: T2, TRKC; settings: n = 1
T2 construct: gene NTRK3

TRPM6 = settings: n = 1
TSSK1B = settings: n = 1
TSSK3 = settings: n = 1
[1] = concentration: 1 μM, replicates: in singlicate
[2] = concentration: 1 μM,replicates: in singlicate, 1 µM
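Further: KINOMEscan kinase panel screen.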

Row | SMILES | %Inh (TNIK) [%] | %Inh (TNK1) [%] | %Inh (TNK2; [1]) [%] | %Inh (TNNI3K; [1]) [%] | %Inh (TRKA) [%] | %Inh (TRKB; [1]) [%] | %Inh (TRKC; [1]) [%] | %Inh (TRPM6; [1]) [%] | %Inh (TSSK1B; [1]) [%] | %Inh (TSSK3; [1]) [%] | %Inh (TNK2; [2]) | %Inh (TNNI3K; [2]) | %Inh (TRKB; [2]) | %Inh (TRKC; [2]) | %Inh (TRPM6; [2]) | %Inh (TSSK1B; [2]) | %Inh (TSSK3; [2])
1 | Cc1cc(NCC(c2ccccc2)c2ccccc2)nc(NCc2ccc(C(F)(F)F)cc2)n1 [GW497681] | 0 | 0 | 0 | 0 | 0 | 14 | 7 | 0 | 0 | 4 |  |  |  |  |  |  | 
2 | COc1ccc(Nc2nccc(-c3cccc(NC(=O)c4cc5cc(F)ccc5[nH]4)c3)n2)cc1 [GSK1229782] | 84 | 0 | 16 | 0 | 52 | 36 | 47 | 33 | 22 | 35 |  |  |  |  |  |  | 
3 | CCn1c(-c2cccnc2O)nc2cnccc21 [SB-736715] | 0 | 8 | 0 | 0 | 0 | 3 | 0 | 0 | 0 | 0 |  |  |  |  |  |  | 
4 | Cc1ccccc1-n1cnc2c(N)ncnc21 [SKF-97510] | 0 | 0 | 7 | 0 | 0 | 0 | 0 | 66 | 0 | 0 |  |  |  |  |  |  | 
5 | Cc1cccc(-c2nc(C)cc(Nc3ccncc3)n2)n1 [GSK257997] | 0 | 0 | 28 | 0 | 39 | 0 | 0 | 24 | 3 | 17 |  |  |  |  |  |  | 
6 | COc1cccc(NC(=O)NC2CCN(c3ccnc(Nc4ccc(F)cc4)n3)C2)c1 (centres unmarked) [GSK1379721] | 0 | 0 | 0 | 2 | 42 | 59 | 80 | 26 | 9 | 23 |  |  |  |  |  |  | 
7 | CN(C)CCN(C)C(=O)c1cc(-c2ccncc2)c(-c2ccc(Cl)c(O)c2)o1.Cl.Cl [SB-710397] | 51 | 2 | 0 | 17 | 0 | 43 | 35 | 27 | 24 | 24 |  |  |  |  |  |  | 
8 | Fc1cc(Cl)ccc1Nc1ccnc2cc(-c3ccc(CN4CCCCC4)o3)ccc12 [GW560116] | 10 | 0 | 2 | 0 | 4 | 19 | 12 | 0 | 0 | 8 |  |  |  |  |  |  | 
9 | Cc1cccc(-c2nc(-c3ccc(S(C)(=O)=O)cc3)sc2-c2ccnc(NCCc3ccccc3)c2)c1 | 10 | 0 | 0 | 0 | 0 | 0 | 15 | 0 | 0 | 0 |  |  |  |  |  |  | 
10 | Cc1ccc(-c2cc(-c3c[nH]nc3-c3ccccn3)ccn2)cc1 [GW684088] | 90.2 | 19 | 12 | 0 | 18 | 22 | 40 | 0 | 0 | 10 |  |  |  |  |  |  | 
11 | O=C(Nc1ccccc1)Nc1cccc(Oc2ccc3nccn3n2)c1 | 7 | 23 | 0 | 0 | 0 | 0 | 27 | 0 | 0 | 0 |  |  |  |  |  |  | 
12 | Cn1ccc2ncnc(Oc3ccc(Nc4nc5ccccc5[nH]4)cc3)c21 | 0 | 0 | 0 | 0 | 0 | 0 | 0 | 100 | 0 | 0 |  |  |  |  |  |  | 
13 | Cc1cccc(-c2nc(Nc3ccc4[nH]ncc4c3)c3ccccc3n2)n1 [GW857175] | 4 | 0 | 10 | 0 | 52 | 12 | 17 | 19 | 72 | 51 |  |  |  |  |  |  | 
14 | COC(=O)c1c(-c2ccccc2)c2cc(C(=O)O)ccc2c(=O)n1Cc1ccccc1 | 0 | 0 | 0 | 0 | 0 | 0 | 11 | 0 | 0 | 0 |  |  |  |  |  |  | 
15 | Cc1cc(-c2ccc3c(c2)CC[C@@H](N[C@@H](C)c2ccccc2)C3)cnc1N.Cl [GW412617] | 45 | 0 | 12 | 27 | 82 | 10 | 8 | 16 | 37 | 19 |  |  |  |  |  |  | 
16 | COc1cccc(-c2cc(-c3c[nH]nc3-c3ccccn3)ccn2)c1 [GW680338] | 71 | 0 | 0 | 9 | 38 | 0 | 11 | 0 | 0 | 11 |  |  |  |  |  |  | 
17 | Cl.Oc1ccc(-c2nc(-c3ccccc3)[nH]c2-c2ccncc2)cc1 [SB-428218] | 0 | 0 | 10 | 0 | 0 | 63 | 64 | 0 | 0 | 0 |  |  |  |  |  |  | 
18 | Cl.O=C(Nc1cccc(-c2nn3ncccc3c2-c2ccnc(Nc3cccnc3)n2)c1)c1c(F)cccc1F [GSK312879] | 1 | 49 | 13 | 0 | 0 | 30 | 7 | 28 | 27 | 9 |  |  |  |  |  |  | 

Row | SMILES | %Inh (TNIK) [%] | %Inh (TNK1) [%] | %Inh (TNK2; [1]) [%] | %Inh (TNNI3K; [1]) [%] | %Inh (TRKA) [%] | %Inh (TRKB; [1]) [%] | %Inh (TRKC; [1]) [%] | %Inh (TRPM6; [1]) [%] | %Inh (TSSK1B; [1]) [%] | %Inh (TSSK3; [1]) [%] | %Inh (TNK2; [2]) | %Inh (TNNI3K; [2]) | %Inh (TRKB; [2]) | %Inh (TRKC; [2]) | %Inh (TRPM6; [2]) | %Inh (TSSK1B; [2]) | %Inh (TSSK3; [2])
19 | CC(C)(C)c1ccc(C(=O)Nc2cn3cc(Cl)ccc3n2)cc1 | 4 | 30 | 2 | 0 | 0 | 0 | 0 | 0 | 0 | 0 |  |  |  |  |  |  | 
20 | COc1cc(Nc2nccc(N3CCC(NC(=O)Nc4cc(C)ccc4C)C3)n2)cc(OC)c1OC (centres unmarked) [GSK1379762] | 0 | 14 | 15 | 0 | 18 | 0 | 20 | 0 | 7 | 21 |  |  |  |  |  |  | 
21 | O=C1NC(=O)C(N2CCc3ccccc32)=C1c1ccccc1Cl [SB-373598] | 5 | 3 | 11 | 4 | 22 | 0 | 4 | 11 | 8 | 18 |  |  |  |  |  |  | 
22 | Cc1ccc(C(=O)Nc2ccc(Nc3ccnc4cc(-c5ccccn5)ccc34)cc2O)cc1.Cl [GW440146] | 0 | 45 | 95.3 | 0 | 7 | 0 | 34 | 57 | 34 | 13 |  |  |  |  |  |  | 
23 | CSc1nn2c(=O)cc(N3CCOCC3)nc2n1Cc1cccc(C(F)(F)F)c1C [GSK2363608] | 0 | 0 |  |  | 0 |  |  |  |  |  | 17% and 30% | 1% and 10% | 0% and 3% | 0% and 11% | 22% and 0% | 18% and 77% | 18% and 6%
24 | Fc1cccc(COc2nnc(-c3ccc4c(c3)CCO4)o2)c1 | 14 | 0 | 0 | 0 | 24 | 0 | 48 | 0 | 0 | 0 |  |  |  |  |  |  | 
25 | CCCc1ccc(S(=O)(=O)NC2CCN(c3ccnc(Nc4ccc(F)cc4)n3)C2)cc1 (centres unmarked) [GSK1379715] | 0 | 0 | 26 | 13 | 0 | 0 | 28 | 0 | 100 | 15 |  |  |  |  |  |  | 
26 | Clc1cc(Cl)cc(Nc2ccnc(Nc3cc(Cl)cc(Cl)c3)n2)c1 [GSK175726] | 0 | 0 | 12 | 6 | 19 | 0 | 0 | 0 | 0 | 10 |  |  |  |  |  |  | 
27 | CS(=O)(=O)c1ccc(-c2nc3n(c2-c2ccncc2)CCC3)cc1 [SKF-105942] | 0 | 0 | 42 | 19 | 0 | 0 | 0 | 0 | 100 | 6 |  |  |  |  |  |  | 
28 | Cc1nnc(-c2ccc3occ(-c4ccc(S(C)=O)cc4)c3c2)[nH]1 (centres unmarked) | 5 | 0 | 0 | 15 | 28 | 0 | 43 | 1 | 0 | 2 |  |  |  |  |  |  | 
29 | Cn1ccc2ncnc(Oc3cccc(C(=O)Nc4ccccc4)c3)c21 | 16 | 3 | 9 | 1 | 21 | 0 | 0 | 0 | 9 | 0 |  |  |  |  |  |  | 
30 | Cc1csc(-c2nc(Nc3ccncc3)c3ccccc3n2)n1 [GW869640] | 50 | 21 | 0 | 18 | 44 | 12 | 22 | 44 | 0 | 23 |  |  |  |  |  |  | 
31 | Cc1ccc(NC(=O)Nc2cc(C(C)(C)C)nn2-c2ccccc2)cc1 [GSK1014915] | 0 | 0 | 15 | 21 | 0 | 28 | 26 | 24 | 2 | 14 |  |  |  |  |  |  | 
32 | Cn1cncc1-c1ccc2ncnc(Nc3ccc(OCc4ccccc4)cc3)c2c1 [GW320571] | 0 | 0 | 29 | 23 | 45 | 0 | 0 | 0 | 29 | 16 |  |  |  |  |  |  | 
33 | O=C(Nc1ccc2c(c1)OCO2)NC1CCN(c2ccnc(Nc3ccc(F)cc3)n2)C1 (centres unmarked) [GSK1379724] | 0 | 16 | 10 | 0 | 0 | 19 | 57 | 8 | 0 | 18 |  |  |  |  |  |  | 
34 | O=C(Nc1n[nH]c2nc(-c3nccs3)c(Br)cc12)C1CCCC1 [SB-742609] | 1 | 2 | 4 | 6 | 0 | 59 | 24 | 0 | 8 | 0 |  |  |  |  |  |  | 
35 | CC1=C(C(=O)Nc2cc3cn[nH]c3cc2F)C(c2ccc(C(F)(F)F)cc2)CC(=O)N1 (centres unmarked) [GSK429286] | 0 | 0 | 15 | 3 | 0 | 0 | 0 | 0 | 13 | 14 |  |  |  |  |  |  | 
